Molecules are shown by their SMILES. Hit rate of the full screen: of about 39,000 compounds, about 1,500 (3.8%) were called active. This excerpt belongs to a sample that is enriched for actives.

This test has as its system HSkMC (human skeletal muscle cells). The test is described as follows: cytotoxicity call (relative viability < 0.9). The note with it: 10 µM.
For `NCCc1ccc(O)cc1` [listing 1 of 2 here], the cytotoxicity call was “inactive”. Turning to `CN1CCc2cc3c(cc2[C@@H]1O)OCO3`, the cytotoxicity call was “inactive”.

`NCCc1ccncc1`: the cytotoxicity call is “inactive”. In the case of `N#Cc1c(Cl)c(Cl)c(Cl)c(C#N)c1Cl`, the cytotoxicity call was “active”. For the compound `COc1ccc(OC(=O)N(C)C[C@H]2OCc3ccccc3-c3c(n(C)c4ccccc34)C(=O)N([C@H](C)CO)C[C@@H]2C)cc1`, the cytotoxicity call is “inactive”. For the compound `O=C(O)C[C@@H]1CC[C@H]2NC[C@@H](O)COC[C@@H]2O1`, the cytotoxicity call is “inactive”.

Consider `CC(C)=CCCC1(C)C=Cc2c(O)c3c(c(CC=C(C)C)c2O1)OC12C(=CC4CC1C(C)(C)OC2(CC=C(C)C(=O)O)C4=O)C3=O` (stereo unspecified), for which the cytotoxicity call was “active”. As to `Oc1ccc(Cl)cc1Cc1cc(Cl)ccc1O`, the cytotoxicity call was “inactive”.

Regarding `CC[C@@H](C)C(=O)O[C@H]1[C@H](O)[C@H]2[C@@H](CN3C[C@@H](C)CC[C@@H]3[C@@]2(C)O)[C@H]2C[C@]34O[C@]5(O)[C@@H](OC(=O)[C@@](C)(O)[C@@H](C)O)CC[C@@]3(C)[C@@H]5[C@@H](OC(C)=O)[C@@H](OC(C)=O)[C@@H]4[C@@]21O`, the cytotoxicity call is “inactive”. As for `C=CCC1(O)CCC2C3CCC4=CCCCC4C3CCC21C` (stereo unspecified), the cytotoxicity call is “active”. Regarding `CCCCCCCCCC(=O)O[C@@H]1[C@@H](C)[C@]2(O)[C@@H](C=C(CO)C[C@]3(O)C(=O)C(C)=C[C@@H]23)[C@@H]2C(C)(C)[C@@]12OC(=O)CCCCCCCCC`, the cytotoxicity call is “active”.

Regarding `Cn1cc([C@@H](O)c2ccccc2)[n+](C)c1`, the cytotoxicity call is “inactive”. `CC(=O)NCCSS(C)(=O)=O.CN(C)c1ccc2c(-c3ccccc3C(=O)O)c3ccc(N(C)C)cc3[o+]c2c1`: the cytotoxicity call was “inactive”. The result for `CC(=O)O[C@H]1C[C@H](O[C@H]2[C@@H](O)C[C@H](O[C@H]3[C@@H](O)C[C@H](O[C@H]4CC[C@@]5(C)[C@@H](CC[C@H]6[C@@H]5C[C@@H](O)[C@]5(C)[C@@H](C7=CC(=O)OC7)CC[C@]65O)C4)O[C@@H]3C)O[C@@H]2C)O[C@H](C)[C@H]1O[C@@H]1O[C@H](CO)[C@@H](O)[C@H](O)[C@H]1O` reads “active”; that for `C[C@@H]1CC[C@@]2(OC1)O[C@H]1C[C@H]3[C@@H]4CC=C5C[C@@H](O[C@@H]6O[C@H](CO)[C@@H](O[C@@H]7O[C@@H](C)[C@H](O)[C@@H](O)[C@H]7O)[C@H](O)[C@H]6O[C@@H]6O[C@@H](C)[C@H](O)[C@@H](O)[C@H]6O)CC[C@]5(C)[C@H]4CC[C@]3(C)[C@H]1[C@@H]2C`, “active”; that for `C[N+]1(C)CCCC(OC(=O)C(O)(c2ccccc2)c2ccccc2)C1.[Br-]` (stereo unspecified), “inactive”.

`NCCc1ccc(O)cc1` [listing 2 of 2 here]: the cytotoxicity call is “inactive”. Turning to `CC(N)(Cc1ccccc1)c1ccccc1` (stereo unspecified), the cytotoxicity call is “inactive”.

Take `CN(C)C(=O)[C@@]1(Cc2ccccc2CN=[N+]=[N-])N=C(c2ccc(OCCCO)cc2)O[C@H]1c1ccccc1N=[N+]=[N-]`: the cytotoxicity call was “inactive”. In the case of `CO[C@H]1[C@@H](O)[C@@H](O[C@H]2CC[C@]3(C=O)[C@@H]4[C@@H](CC[C@]3(O)C2)[C@@]2(O)CC[C@H](C3=CC(=O)OC3)[C@@]2(C)C[C@H]4OC(C)=O)O[C@@H](C)[C@@H]1OC(C)=O`, the cytotoxicity call was “inactive”.

Turning to `CN1CCOCC12CCN(c1ncccn1)CC2`, the cytotoxicity call was “inactive”.

For the compound `C[C@H]1C[C@H]2CNCC[C@@H]2O1`, the cytotoxicity call was “inactive”. In the case of `c1ccc2c(c1)sc1ccccc12`, the cytotoxicity call is “active”. The result for `O=C([O-])Cc1ccccc1.[Na+]` reads “inactive”; that for `Nc1c[n+](CCc2ccccc2)no1`, “inactive”; that for `COC(=O)C[C@H]1CC[C@H]2NC[C@H](O)COC[C@@H]2O1`, “inactive”. The result for `COc1cc(C=O)cc(OC)c1OC` reads “inactive”. The result for `Cl.Cn1c(CCCC(=O)O)nc2cc(N(CCCl)CCCl)ccc21` reads “inactive”. Take `NCC1(c2c(F)cc(F)cc2F)CC1`: the cytotoxicity call is “inactive”. In the case of `NCC(=O)c1ccccc1`, the cytotoxicity call is “inactive”.

Regarding `O=[N+]([O-])C(Br)(CO)CO` [listing 2 of 2 here], the cytotoxicity call was “active”. `CC(=O)O[C@H]1C[C@@H](OC(C)=O)C(C)(C)[C@@H]2C[C@@H](OC(C)=O)[C@]3(C)[C@H](CC[C@@]4(C)[C@H](c5ccoc5)C[C@H]5O[C@@]534)[C@@]12C`: the cytotoxicity call was “inactive”. The result for `Cc1cc2c(C(C)C)c(O)c(O)c(C=O)c2c(O)c1-c1c(C)cc2c(C(C)C)c(O)c(O)c(C=O)c2c1O` [listing 1 of 2 here] reads “inactive”; that for `Cc1cc2c(C(C)C)c(O)c(O)c(C=O)c2c(O)c1-c1c(C)cc2c(C(C)C)c(O)c(O)c(C=O)c2c1O` [listing 2 of 2 here], “active”; that for `O=c1[nH]c2ccccc2n1CCCN1CCC(n2c(=O)[nH]c3cc(Cl)ccc32)CC1`, “inactive”. The result for `Clc1ccc(C(c2ccc(Cl)cc2)C(Cl)(Cl)Cl)cc1` reads “inactive”; that for `N=C(N)N/N=C/c1ccc2c(c1)OCO2`, “inactive”. The result for `NC[C@H]1CCCc2ccc(Cl)cc21` reads “inactive”; that for `COC(=O)[C@@]1(Cc2ccccc2N=[N+]=[N-])N=C(c2ccc(OCCCO)cc2)O[C@H]1c1ccccc1CN=[N+]=[N-]`, “inactive”; that for `O=C1[O][SbH]23[O]C(=O)[C@H]([O]2)[C@H]2[O][SbH]4([O]C(=O)[C@H]([O]4)[C@H]1[O]3)[O]C2=O`, “active”. `CC1=CC(=O)c2c(O)cccc2C1=O`: the cytotoxicity call is “active”.

For the compound `CCCCC(=O)N1CC[C@H]2CNC[C@H]21`, the cytotoxicity call is “inactive”.

Consider `C[C@@H]1CN([C@H](C)CO)C(=O)CCCn2nncc2CO[C@@H]1CN(C)C(=O)Oc1cccc2ccccc12`, for which the cytotoxicity call was “inactive”. In the case of `COCC(=O)N[C@@H]1[C@@H]2CNC[C@@H]21`, the cytotoxicity call is “inactive”.

Take `CN1CCN(C(=O)CN=[N+]=[N-])CC1`: the cytotoxicity call is “inactive”. On to `COc1ccc(C(CN(C)C)C2(O)CCCCC2)cc1.Cl` (stereo unspecified), for which the cytotoxicity call is “inactive”. On to `O=c1[nH]c2ccccc2n1C1CCN(CCCC(c2ccc(F)cc2)c2ccc(F)cc2)CC1`, for which the cytotoxicity call is “active”. For `O=C(c1ccno1)N1C[C@@H]2CCN[C@@H]2C1`, the cytotoxicity call was “inactive”.

`CNc1ccc2oc(C[C@H]3O[C@@]4(CC[C@H]3C)O[C@H]([C@H](C)C(=O)c3ccc[nH]3)[C@H](C)C[C@H]4C)nc2c1C(=O)O`: the cytotoxicity call was “active”. The result for `CC12CCC3C(CCC4CC(O)CCC43C)C1CCC2=O` (stereo unspecified) reads “inactive”; that for `COC(=O)[C@@]1(Cc2ccccc2N=[N+]=[N-])N=C(c2ccc(OCCCO)cc2)O[C@H]1c1ccccc1N=[N+]=[N-]`, “active”.

Consider `COC(=O)C[C@](O)(CCC(C)(C)O)C(=O)O[C@@H]1C(OC)=C[C@]23CCCN2CCc2cc4c(cc2[C@H]13)OCO4`, for which the cytotoxicity call was “active”. Turning to `CCC(C(=O)[O-])C1CCC(C)C(C(C)C(O)C(C)C(=O)C(CC)C2OC3(C=CC(O)C4(CCC(C)(C5CCC(O)(CC)C(C)O5)O4)O3)C(C)CC2C)O1.[Na+]` (stereo unspecified), the cytotoxicity call was “inactive”. With `O=[N+]([O-])C(Br)(CO)CO` [listing 1 of 2 here], the cytotoxicity call is “active”. With `CC(=O)O[C@H]1C(=O)[C@]2(C)[C@@H](O)C[C@H]3OC[C@@]3(OC(C)=O)[C@@H]2[C@H](OC(=O)c2ccccc2)[C@]2(O)C[C@H](O)C(C)=C1C2(C)C`, the cytotoxicity call is “inactive”. `COc1ccc(OC(=O)N(C)C[C@@H]2OCc3ccccc3-c3c(n(C)c4ccccc34)C(=O)N([C@H](C)CO)C[C@H]2C)cc1`: the cytotoxicity call is “active”. The result for `COCC(=O)N1C[C@@H]2c3ccccc3CN[C@@H]2C1` reads “inactive”; that for `CCOCC(=O)N[C@H]1CCSC1=O`, “inactive”; that for `C=CCN1C[C@H]2CN(C(C)C)C[C@H]2C1=O`, “inactive”. The result for `CCN(C)C(=O)Oc1cccc(C(C)N(C)C)c1.O=C(O)C(O)C(O)C(=O)O` (stereo unspecified) reads “inactive”.

Consider `CCC1(O)C(=O)OCc2c1cc1n(c2=O)Cc2cc3ccccc3nc2-1` (stereo unspecified), for which the cytotoxicity call is “inactive”.

Values taken from the antibiotic and cytotoxicity screens of Wong et al. (2023).
